# Reference: the supplement of paper PMC7366291
# Counter-ions that a name gives are not always drawn. ± gives the standard deviation or the standard deviation of the averaged measurements.
# System: Danio rerio Tg(wt1b:EGFP) embryo, pronephros
# Assay: glomerular separation, fold change vs DMSO control; higher = glomeruli further apart (abnormal)
# Details: 25 µM; exposure: 24-48 hpf
# How it was run: (§1)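 Dechorionated Tg(wt1b:EGFP) zebrafish embryos were treated with 25 μM compound in 0.5% DMSO, in HEPES-buffered E3 with 0.003% PTU, from 24 to 48 hpf at 28.5°C. On maximum projections of dorsal pronephros images, 16 hand-placed reference points in Fiji gave distances and angles, and values more than 2 SD from the feature mean were left out. Results are fold changes over the mean of same-day DMSO-treated embryos.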
row,SMILES,glomerular separation
1,Fc1ccc([C@@H]2CCNC[C@H]2COc2ccc3c(c2)OCO3)cc1 [Paroxetine Hydrochloride],0.594 ± 0.17
2,O=C(O)CCC(=O)Nc1ccc(S(=O)(=O)Nc2nccs2)cc1 [Succinylsulfathiazole],0.974 ± 0.39
3,CCOc1ccc2ccccc2c1C(=O)N[C@@H]1C(=O)N2[C@@H]1SC(C)(C)[C@@H]2C(=O)O [Nafcillin sodium salt monohydrate],0.868 ± 0.32
4,Nc1ncn(C2OC(CO)C(O)C2O)c(=O)n1 (centres undefined) [Azacytidine-5],0.981 ± 0.4

# System: Danio rerio Tg(wt1b:EGFP) embryo, pronephros
# Assay: glomerular width (mean of left and right), fold change vs DMSO control; higher = wider glomerulus
# Details: 25 µM; exposure: 24-48 hpf
# How it was run: as §1
row,SMILES,glomerular width
1,Cc1ccccc1C(OCCN(C)C)c1ccccc1 (centres undefined) [Orphenadrine hydrochloride],1.04 ± 0.013
2,C#C[C@]1(O)CC[C@H]2[C@@H]3CCc4cc(O)ccc4[C@H]3CC[C@@]21C [Ethinylestradiol],0.823 ± 0.015
3,CCCN(CCC)S(=O)(=O)c1ccc(C(=O)O)cc1 [Probenecid],0.907 ± 0.091
4,CCN(CC)CCOCCOC(=O)C1(c2ccccc2)CCCC1 [Carbetapentane citrate],0.949 ± 0.062
5,CCCOc1cc(N)ccc1C(=O)OCCN(CC)CC [Propoxycaine hydrochloride],0.982 ± 0.023
6,c1ccc([C@H]2CN3CCSC3=N2)cc1 [Levamisole hydrochloride],1.08 ± 0.018
7,O=C1OCCN1/N=C/c1ccc([N+](=O)[O-])o1 [Furazolidone],0.9957 ± 0.006
8,O=C(Oc1cccc2cccnc12)c1ccccc1 [Benzoxiquine],0.56 ± 0.11
9,CN(C)CCC(c1ccccc1)c1ccccn1 (centres undefined) [Pheniramine maleate],1.07 ± 0.064
10,O=c1[nH]c(=O)n(C2CCCO2)cc1F (centres undefined) [Tegafur],1.05 ± 0.057
11,NC(=O)N1c2ccccc2CC(=O)c2ccccc21 [Oxcarbazepine],1 ± 0.035
12,Cc1cc2c(s1)Nc1ccccc1N=C2N1CCN(C)CC1 [Olanzapine],0.925 ± 0.034
13,Cc1cc(O)c(C(=O)N[C@@H](C(=O)N[C@@H]2C(=O)N3C(C(=O)O)=C(CSc4nnnn4C)CS[C@H]23)c2ccc(O)cc2)cn1 [Cefpiramide],0.985 ± 0.089
14,CC(=O)[C@H]1CC[C@H]2[C@@H]3C[C@H](C)C4=CC(=O)CC[C@]4(C)[C@H]3[C@@H](O)C[C@]12C [Medrysone],1.17 ± 0.072
15,CC(=O)OCC(CCn1cnc2cnc(N)nc21)COC(C)=O [Famciclovir],1.06 ± 0.048
16,O=C(O)CCc1nc(-c2ccccc2)c(-c2ccccc2)o1 [Oxaprozin],0.672 ± 0.032
17,Cc1c(NC(=O)c2cccnc2)c(=O)n(-c2ccccc2)n1C [Nifenazone],1.03 ± 0.014
18,CC(=O)CC(c1ccc([N+](=O)[O-])cc1)c1c(O)c2ccccc2oc1=O (centres undefined) [Acenocoumarol],0.94618 ± 0.00069
19,C=C1C[C@H]2[C@@H]3C=C(C)C4=CC(=O)CC[C@]4(C)[C@H]3CC[C@]2(C)[C@@]1(OC(C)=O)C(C)=O [Melengestrol acetate],1.07 ± 0.039
20,CN1[C@@H]2CC[C@H]1C[C@@H](OC(=O)c1c[nH]c3ccccc13)C2 [Tropisetron hydrochloride],1.02 ± 0.051

row,SMILES,glomerular width
1,COc1c(N2CCNC(C)C2)c(F)cc2c(=O)c(C(=O)O)cn(C3CC3)c12 (centres undefined) [Gatifloxacin],1.02 ± 0.054
2,COc1cccc2c1C(=O)c1c(O)c3c(c(O)c1C2=O)C[C@@](O)(C(=O)CO)C[C@@H]3O[C@H]1C[C@H](N)[C@@H](O)[C@H](C)O1 [Epirubicin hydrochloride],1.07 ± 0.031
3,O=c1[nH]c(=O)n([C@H]2C[C@H](O)[C@@H](CO)O2)cc1F [Floxuridine],0.972 ± 0.015
4,CCOc1nc2cccc(C(=O)O)c2n1Cc1ccc(-c2ccccc2-c2nnn[nH]2)cc1 [Candesartan],1.03 ± 0.023
5,CC1CC(OC(=O)C(O)c2ccccc2)CC(C)(C)N1C (centres undefined) [Eucatropine hydrochloride],0.975 ± 0.042
6,Oc1c(I)cc(Cl)c2cccnc12 [Clioquinol],0.626 ± 0.024
7,NS(=O)(=O)c1cc2c(cc1Cl)NCNS2(=O)=O [Hydrochlorothiazide],0.972 ± 0.024
8,CC(C)Cc1ccc([C@H](C)C(=O)O)cc1 [S-(+)-ibuprofen],0.59 ± 0.021
9,COc1cc2nc(N3CCN(C(=O)C4COc5ccccc5O4)CC3)nc(N)c2cc1OC (centres undefined) [Doxazosin mesylate],0.965 ± 0.026
10,CC(C)(C)NCC(O)c1cc(O)cc(O)c1 (centres undefined) [Terbutaline hemisulfate],1 ± 0.029
11,CCOC(=O)C1=C(C)NC(C)=C(C(=O)OC)C1c1cccc(Cl)c1Cl (centres undefined) [Felodipine],0.634 ± 0.029
12,COc1cc(C(=O)NCc2ccc(OCCN(C)C)cc2)cc(OC)c1OC [Trimethobenzamide hydrochloride],1.05 ± 0.012
13,C[C@@H]1NC(=O)NC1=O [Methylhydantoin-5-(L)],0.967 ± 0.048
14,C[C@H](CCC(=O)O)[C@H]1CC[C@H]2[C@@H]3[C@H](O)C[C@@H]4C[C@H](O)CC[C@]4(C)[C@H]3CC[C@]12C [Chenodiol],0.744 ± 0.025
15,O=C(O)CCCC[C@@H]1SC[C@@H]2NC(=O)N[C@@H]21 [Biotin],0.993 ± 0.043
16,CCN(CC)CCNC(=O)c1cc(Br)c(N)cc1OC [Bromopride],1.04 ± 0.015
17,Fc1ccc([C@@H]2CCNC[C@H]2COc2ccc3c(c2)OCO3)cc1 [Paroxetine Hydrochloride],1.03 ± 0.042
18,O=C(O)CCC(=O)Nc1ccc(S(=O)(=O)Nc2nccs2)cc1 [Succinylsulfathiazole],1.03 ± 0.012
19,CCOc1ccc2ccccc2c1C(=O)N[C@@H]1C(=O)N2[C@@H]1SC(C)(C)[C@@H]2C(=O)O [Nafcillin sodium salt monohydrate],0.941 ± 0.019
20,Nc1ncn(C2OC(CO)C(O)C2O)c(=O)n1 (centres undefined) [Azacytidine-5],0.979 ± 0.017
